# Screens from PubChem BioAssay.
# Rows were chosen to be rich in hits. Some 3.6% of all compounds tested hit in one or more screens of this group.
# Mdm2-MdmX inh = inhibitors of human Mdm2-MdmX association, primary screen, cell-based, luminescence, split luciferase, SaOS-2, uHTS; Protein Mdm4 (Homo sapiens) + E3 ubiquitin-protein ligase Mdm2 (Homo sapiens), …; SaOS-2 split-luciferase Mdm2/MdmX complementation; inhibition, % at 8 µM; 3% of 330,000 active;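 active = inhibition of at least 50% at 8 µM in the primary screen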
# KKLEB cytotox = cytotoxicity in KKLEB CF airway cells, primary screen, cytotoxicity control for CF NF-kB inhibitor project, cell-based, uHTS, fluorescence assay plates; activity change (cytotoxicity), % at 5 µM; 0.36% of 360,000 active; KKLEB CF airway cells viability, ATPlite luminescence, overnight; hits give low values; cells stimulated with P. aeruginosa culture filtrate;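 active = corrected activity change at or below -50% at 5 µM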
# LGR2 inh = inhibitors of bursicon-induced LGR2 CRE-luciferase signal, primary screen, cell-based, HEK293, CRE-luciferase reporter, bursicon stimulation. Drosophila bursicon receptor LGR2 (rickets). bursicon-stimulated, 4 h. 0.35% of 380,000 active. inhibition, % at 9.99 µM;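 active = drop in luminescence signal, shown as inhibition above about 50% in the replicate tests, limit read from the data, passing the limit was not always enough; inconclusive = probably only some replicates passing the limit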;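 note: agonist challenge used bursicon conditioned medium at about half maximal strength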
# CF NFkB block = inhibitors of PAF-induced NF-kB signaling, primary screen, cell-based, GFP fluorescence, uHTS; KKLEB NF-kB-GFP reporter, GFP fluorescence overnight; inhibition, % at 5 µM; 0.86% of 360,000 active; AID 588850, 2011;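 active = at least 50% inhibition at 5 µM, scaled per plate between neutral and stimulator controls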;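 note: PAF is a Pseudomonas aeruginosa culture filtrate used as stimulus; plate controls were PAF-stimulated DMSO wells for no effect and unstimulated DMSO wells for full effect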
# HSP90 inh = HSP90 inhibitors, primary screen, cell lysate, luminescence; inhibition, % at 5.6 µM; Rabbit reticulocyte lysate, luciferase refolding luminescence, 3 h; 0.91% of 290,000 active;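 active = inhibition above the screen-wide mean plus 3 SD, computed separately per campaign, cut at about 16% in these data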;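 note: 0% = DMSO wells and 100% = 60 µM geldanamycin wells; inhibitors lower the luminescence because luciferase stays unfolded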
# Peg3 prom inh = Peg3 promoter-driven luciferase inhibitors, primary screen, cell-based, HeLa, luciferase luminescence; 1.7% of 360,000 active; inhibition, % at 20 µM; HeLa PEG-Prom luciferase reporter, overnight;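 active = inhibition of at least 50% at 20 µM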
# HSP90 inh confirm = HSP90 inhibitors, confirmation, cell lysate, luminescence; shares compounds with HSP90 inh; rabbit reticulocyte lysate, luciferase refolding luminescence, 3 h; inhibition, % at 5.9 µM; 64% of 2,300 active; in the data active = inhibition above about 18%;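 note: 0% = vehicle wells and 100% = reference inhibitor wells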
# luciferase ctr = firefly luciferase inhibitors, HSP90 counter-screen, confirmation, artefact control for HSP90 inhibitor project, biochemical, luminescence, triplicate. purified native firefly luciferase. inhibition, % at 5.9 µM. shares compounds with HSP90 inh. 48% of 2,300 active;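 active = inhibition above the mean inhibition of all tested sample wells plus 3 SD, cut at about 10% in these data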;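 note: 0% = DMSO with luciferase and 100% = wells lacking luciferase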
# Target sequence (P08659 whole entry, looked up): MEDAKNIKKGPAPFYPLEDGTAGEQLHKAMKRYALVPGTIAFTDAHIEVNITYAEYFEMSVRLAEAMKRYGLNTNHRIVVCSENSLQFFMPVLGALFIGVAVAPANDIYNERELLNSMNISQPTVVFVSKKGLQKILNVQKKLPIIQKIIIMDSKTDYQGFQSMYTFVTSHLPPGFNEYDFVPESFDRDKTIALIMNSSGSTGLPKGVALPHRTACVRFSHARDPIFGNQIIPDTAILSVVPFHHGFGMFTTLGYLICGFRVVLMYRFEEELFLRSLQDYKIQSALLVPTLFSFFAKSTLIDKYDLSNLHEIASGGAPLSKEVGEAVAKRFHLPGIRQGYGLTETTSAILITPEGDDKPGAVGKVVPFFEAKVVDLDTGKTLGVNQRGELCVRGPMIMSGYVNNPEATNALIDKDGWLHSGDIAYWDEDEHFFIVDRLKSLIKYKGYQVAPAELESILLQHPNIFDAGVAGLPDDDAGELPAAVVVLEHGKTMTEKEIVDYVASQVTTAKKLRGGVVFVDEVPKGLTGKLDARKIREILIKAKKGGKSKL
# Numbers without * were called inactive; ? = inconclusive; / = no result shown.
SMILES,Mdm2-MdmX inh,KKLEB cytotox,LGR2 inh,CF NFkB block,HSP90 inh,Peg3 prom inh,HSP90 inh confirm,luciferase ctr
Cc1cc(C(=O)COC(=O)c2ccc3c(c2)OCO3)c(C)n1CC1CCCO1 (configuration not stated),42,0,-50,6,29*,-135,49*,54*
CC(=O)N(C)c1ccc(N=Nc2c(C)[nH]n(C(N)=S)c2=O)cc1,-26,2,2,-3,20*,-121,9,-15
Cn1c(NC2CCCCC2)cc(=O)n(C)c1=O,26,6,3,8,1,-4,/,/
O=C(Nc1ccc(NC(=O)C2CC2)cn1)c1ccccc1,-30,-10,20,15,17*,-95,39*,21*
CN1c2ccc(Br)cc2[C@@H]2[C@@H](CCN2C(=O)Nc2cccc(F)c2)[C@@H]1CO,/,/,-6,/,/,/,/,/
COc1ccc(NC(=O)N(C)C[C@@H]2OCCCC[C@@H](C)Oc3ccc(NS(=O)(=O)c4ccc(C)cc4)cc3C(=O)N([C@@H](C)CO)C[C@H]2C)cc1,/,/,-22,/,/,/,/,/
COc1cc(C(=O)Nc2ccc(C(=O)O)cc2)ccc1OC(C)=O,11,-9,-37,-7,4,9,/,/
COc1ccc(S(=O)(=O)N[C@H]2CC[C@@H](CC(=O)NCc3ccccc3F)O[C@@H]2CO)cc1,/,/,6,/,/,/,/,/
Cn1ncc([N+](=O)[O-])c1C(=O)Nc1ccn(Cc2ccccc2F)n1,-13,13,-4,-5,0,-2,/,/
C[C@@H]1CN([C@H](C)CO)C(=O)c2cccc(NC(=O)c3ccncc3)c2O[C@H]1CN(C)S(C)(=O)=O,/,/,22,/,/,/,/,/
CCCC#Cc1ccc([C@H]2[C@@H](CO)N3C(=O)CN(C(=O)c4ccccn4)C[C@@H]23)cc1,/,/,1,/,/,/,/,/
COc1ccc(/C=C\c2nc(=O)c3ccccc3o2)cc1,-42,-2,48,5,21*,-83,31*,14*
CCOC(=O)c1c(NC(=O)CCS(=O)(=O)c2ccccc2)sc2c1CC(C)(C)NC2(C)C,14,2,0,-2,-4,0,/,/
COC(=O)c1ccc2nc(C)cc(Nc3ccccc3C)c2c1,11,-10,1,-21,5,1,/,/
COc1ccc2c3c([nH]c2c1)[C@@H](CO)N(CC1CCOCC1)CC31CN(C(=O)C2CCOCC2)C1,/,/,-2,/,/,/,/,/
COCCNC(=S)NNc1cccc(C(=O)O)c1,8,0,11,6,18*,-21,9,7
Cc1sc2ncnc(NCc3ccco3)c2c1C,39,-2,/,-24,0,5,/,/
Cc1ccc(-c2csc(/C=C3\SC(C)C(=O)N3CC(=O)Nc3ccccc3F)n2)cc1 (configuration not stated),47,-12,2,16,3,7,/,/
Cc1cc(C(=O)CN2C(=O)CCC2=O)c(C)n1Cc1ccccc1,-15,13,/,-16,4,-6,/,/
C[C@H](CO)N1C[C@H](C)[C@H](CN(C)C(=O)CCCN(C)C)OCCCC[C@H](C)Oc2ccc(NC(=O)Nc3ccc(C(F)(F)F)cc3)cc2C1=O,/,/,-12,/,/,/,/,/
COc1ccc(C2=NN(c3ccc(C(=O)O)cc3)C(c3ccc(OC)c(OC)c3)C2)cc1 (configuration not stated),19,-13,-26,30,19*,10,46*,38*
c1ccc(-n2cnc3cc(NCc4ccccn4)ccc32)cc1,-8,-6,-32,10,18*,-95,18*,3
CC(C)c1ccc2oc(-c3cc(N)ccc3O)nc2c1,35,-35,/,-4,46*,3,80*,79*
COc1ccc(/C=N/Nc2ccc(C(=O)O)cc2)c(OC)c1OC,7,-4,-31,0,-1,-158,/,/
Cc1cc(C(=O)CSc2nc3ccccc3[nH]2)c(C)n1CC1CCCO1 (configuration not stated),38,-28,/,14,49*,102*,66*,67*
SMILES,Mdm2-MdmX inh,KKLEB cytotox,LGR2 inh,CF NFkB block,HSP90 inh,Peg3 prom inh,HSP90 inh confirm,luciferase ctr
CCCc1ccc(-c2ccc(/C=C/C(=O)O)cc2)nc1,/,-11,58*,-13,59*,39,82*,51*
CN1CCN(CCCN(Cc2ccco2)C(=S)Nc2ccc(Cl)cc2)CC1,4,6,-11,-13,5,8,/,/
CN1CCN(c2nc(-c3ccccc3)c3cc(Cl)ccc3n2)CC1,19,-5,/,-3,1,23,/,/
Cc1ccc(C(=O)COC(=O)COc2ccccc2[N+](=O)[O-])s1,-6,7,-13,11,/,12,/,/
Cc1nn(Cc2ccccc2)c(=O)n1N(C)c1ncc(C(F)(F)F)cc1Cl,-1,-4,/,4,7,9,/,/
Cc1c(/C(O)=C2\C(=O)C(=O)N(CCN(C)C)C2c2ccccc2)cnn1-c1ccccc1 (configuration not stated),36,10,/,3,27*,-13,12,-8
Cc1ccc(S(=O)(=O)N(C)C[C@H]2Oc3ccc(NC(=O)CCN4CCOCC4)cc3C(=O)N([C@@H](C)CO)C[C@H]2C)cc1,/,/,13,/,/,/,/,/
Cc1cccc(NC(=S)NNc2ncc(C(F)(F)F)cc2Cl)c1,13,-5,-7,-1,-5,21,/,/
Cc1cc(/C=C(\C#N)C(=O)NC2CCCCCC2)c(C)[nH]1,/,-5,-47,6,4,-83,/,/
COCCNS(=O)(=O)c1cc(OC)c(Cl)cc1Cl,11,/,/,/,17*,/,3,-3
O=C(NC(=S)Nc1ccc(-c2ccc(CO)o2)cc1)c1cccs1,-14,-13,/,21,24*,-107,5,-13
Cc1ccc(C(=O)Nc2ccc3c(c2)CCC3)cc1,-51,-24,?,-17,25*,-19,71*,67*
O=C(c1cccc(-c2ccccc2F)c1)N1CC[C@@H](N2CCC(O)CC2)[C@H](O)C1,-16,1,28,-2,84*,-9,4,-4
CN=c1scc(-c2cccs2)n1/N=C/c1ccc(O)c(O)c1O,-43,-32,-23,20,24*,-136,87*,78*
Cc1ccc(-c2ccc3c(c2)O[C@@H](CN(C)C(=O)C2CCCCC2)[C@H](C)CN([C@@H](C)CO)S3(=O)=O)cc1,/,/,23,/,/,/,/,/
CCOC(=O)c1sc(NC(=O)c2ccc(C)o2)nc1C,-69,15,/,-24,45*,-188,44*,-14
